TDP1 block – qHTS Assay for Inhibitors of Tyrosyl-DNA Phosphodiesterase (TDP1) | Tyrosyl-DNA phosphodiesterase 1 (Homo sapiens), Q9NUW8 | recombinant TDP1, AlphaScreen DNA substrate cleavage | Potency, µM (top dose mostly 130 µM), actives largely listed as inhibitors | hit rate 0.28% among 350,000; further: nearly all actives have a fitted effect of over 40% in size
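Tdp1 1 nM final; 15 min RT w/ cpd; substrate 15 nM, 5 min; beads 10 ug/ml, 10 min; AlphaScreen read. Neg ctrl: no enzyme.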
miR-21 act – qHTS Assay for Modulators of miRNAs and/orActivators of miR-21; Potency, µM (highest dose often 38.3 µM), usual class: activators; 340,000 tested, under 10 active; HeLa miR-21 FLuc reporter, luciferase, 48 h;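 further: miR-21 action dims this reporter so a rising signal means less miR-21 action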
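Compounds were titrated across several concentrations (up to approximately 40 uM) and incubated 48 hours with HeLa miR-21-FLuc reporter cells (miR-21 target sequence downstream of FLuc, endogenous miR-21). Readout was firefly luciferase luminescence after lytic detection reagent.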
DT40 TDP1 CPT – qHTS for Inhibitors of human tyrosyl-DNA phosphodiesterase 1 (TDP1): qHTS in cells in presence of CPT; chicken DT40 Tdp1-/-;hTDP1 cells + 20 nM CPT, ATP luminescence, 48 h; Potency, µM (doses to about 46.2 µM), most hits filed as inhibitors; hit rate 12% among 420,000; AID 686979, 2013; further: nearly all actives have a fitted effect of over 55% in size
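Cell growth measured by CellTiter-Glo luminescence after a minimum 48 h, 37 C compound exposure with 20 nM CPT in Tdp1-knockout DT40 cells stably expressing hTDP1, seeded 400/well; qHTS titration format.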
uPA generation – qHTS for Inhibitors of Cell Surface uPA Generation; cell surface uPA generation assay, qHTS; Potency, µM (series often up to 38.3 µM), most hits filed as inhibitors; hit rate 0.31% among 330,000; AID 540303, 2011; active means well fitted inhibition curve with a large enough effect; inconclusive means small, poorly fitted or top-dose-only effect; inactive means no such curve, though single readings can be large or run the other way; tested in mouse RAW 264.7 cells; further: nearly all actives have a fitted effect of over 55% in size
DT40 TDP1 no CPT – qHTS for Inhibitors of human tyrosyl-DNA phosphodiesterase 1 (TDP1): qHTS in cells in absence of CPT; DT40 Tdp1-/- hTDP1 cells, no CPT, ATP luminescence, 48 h; Potency, µM (doses to about 46.2 µM), usual class: inhibitors; hit rate 15% among 420,000; further: nearly all actives have a fitted effect of over 55% in size
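Chicken DT40 Tdp1-/- cells complemented with human TDP1, screened without camptothecin (DMSO vehicle only), 400 cells/well. Compounds pin-transferred, cells incubated at 37 °C for at least 48 hr. Growth read as ATP-dependent luminescence (CellTiter-Glo, 30 min at RT).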
Of the large screens only hits and unclear results are named; the others gave an inactive call. Shown are actives, neighbours in structure and some others; about 16% of the full set was active somewhere. Unless noted, the call rests on the fitted dose curve; in most records, active means well fitted curve in the direction sought with a large enough effect; inconclusive means small, poorly fitted or top-dose-only effect, or another doubt; inactive means no such curve, though single readings can be large; an effect the other way counts as inactive or inconclusive.

CN(C)c1ccc(/C=C/c2ccc3cc(N)ccc3n2)cc1	DT40 TDP1 CPT 7.1µM, DT40 TDP1 no CPT 3.2µM (no result: TDP1 block, miR-21 act, uPA generation)
CCCN(Cc1cccs1)C(=O)Nc1cc(Cl)ccc1C	DT40 TDP1 CPT inconclusive, DT40 TDP1 no CPT 23.1µM (no result: uPA generation)
O=C(NCc1cccs1)C(=O)NCC(c1ccco1)N1CCN(c2ccc(F)cc2)CC1 (configuration not stated)	DT40 TDP1 CPT inconclusive, DT40 TDP1 no CPT 23.1µM
CCn1cc(C(=O)NCc2ccc(C)cc2)c(=O)c2cc(S(=O)(=O)N3CCCCCC3)ccc21	DT40 TDP1 CPT 15µM, DT40 TDP1 no CPT 21µM (no result: uPA generation)
COc1ccc(OC)c(Nc2nc(-c3sc(N)nc3C)cs2)c1	DT40 TDP1 CPT inconclusive, DT40 TDP1 no CPT 26µM
Cc1c(O)ccc2c(CN(C)Cc3ccccc3)cc(=O)oc12	DT40 TDP1 CPT inconclusive, DT40 TDP1 no CPT 18µM (no result: TDP1 block)
COCCNc1nc(N)c([N+](=O)[O-])c(Nc2ccc(F)cc2)n1	none (no result: TDP1 block)
Cc1cccc(N2CCN(C(=O)C3CC(=O)N(C4CCCC4)C3)CC2)c1C (configuration not stated)	DT40 TDP1 CPT 18µM, DT40 TDP1 no CPT 23µM
COc1ccc(C(=O)N/C(=C/c2ccco2)C(=O)NCc2ccco2)cc1	none
Cc1ccc(-c2nc(Nc3ccc(O)cc3)c3ccccc3n2)cc1	DT40 TDP1 CPT inconclusive, DT40 TDP1 no CPT 21µM (no result: TDP1 block)
COc1cccc(CN(C)C(=O)c2ccc(OCC(=O)Nc3cccc(C(F)(F)F)c3)c(OC)c2)c1	DT40 TDP1 CPT 10µM, DT40 TDP1 no CPT 9.2µM (no result: miR-21 act)
CCC(C)(C)NC(=O)Cc1ccc(Cl)cc1	none
CCOc1cc(/C=N/NC(=O)c2nn(C)cc2Br)ccc1OCc1ccccc1Cl	DT40 TDP1 CPT 21µM, DT40 TDP1 no CPT 16µM
COCCCNC(=O)c1ccc(-n2nc(C(F)(F)F)cc2-c2cccs2)cc1	none
CC1CC2=C(NC(=S)NC2c2ccccc2F)/C(=C/c2ccccc2F)C1 (configuration not stated)	DT40 TDP1 CPT inconclusive, DT40 TDP1 no CPT inconclusive
CC1CC(NC2=NCCS2)CC(C)(C)C1 (configuration not stated)	DT40 TDP1 no CPT inconclusive
Cc1cccn2c(Nc3ccccc3)c(-c3ccccn3)nc12	DT40 TDP1 CPT 18µM, DT40 TDP1 no CPT 21µM
O=C(OCC(=O)N1CCN(C(=O)c2ccco2)CC1)c1cccc(F)c1	none (no result: miR-21 act)
Cc1cccc(N2CCN(C(=O)C3CCCCC3)CC2)c1C	DT40 TDP1 CPT 29µM, DT40 TDP1 no CPT 18µM
COc1ccc(C(=O)/C=C/Nc2ccc(S(=O)(=O)Nc3ncccn3)cc2)cc1	none (no result: DT40 TDP1 CPT, uPA generation, DT40 TDP1 no CPT)
COc1ccc(NCc2n[nH]c(=O)c3ccccc23)cc1	DT40 TDP1 CPT inconclusive, DT40 TDP1 no CPT inconclusive
COC(=O)c1ccccc1NC(=S)N1CCOCC1	none (no result: TDP1 block)
O=C(N/N=C/c1cccc(O)c1)c1ccccc1O	none (no result: TDP1 block)
COc1cccc(C2C=C(Nc3ccccc3)C(=O)N2c2ccccc2)c1 (configuration not stated)	none
Cc1ccc(CNCc2cc3c(C(C)(C)C)nn(-c4ccccc4)c3[nH]c2=O)cc1	DT40 TDP1 CPT inconclusive, uPA generation inconclusive, DT40 TDP1 no CPT 25µM
O=C(NC1CCCCC1)C(c1ccc(F)cc1)N(CCc1ccccc1)C(=O)CN1C(=O)c2ccccc2S1(=O)=O (configuration not stated)	DT40 TDP1 CPT 3.7µM, DT40 TDP1 no CPT 5.8µM
O=C(c1cc2ccccc2[nH]1)c1cc2cc(O)ccc2[nH]1	DT40 TDP1 CPT inconclusive, DT40 TDP1 no CPT 16µM (no result: TDP1 block, miR-21 act, uPA generation)
Cc1ccc2nc(-c3ccncc3)c(Nc3ccccc3C)n2c1	DT40 TDP1 CPT inconclusive, DT40 TDP1 no CPT inconclusive (no result: uPA generation)

Screening results (PubChem)
